Results on 29 compounds are retold here after PubChem BioAssay.

Activity calls are given as the source filed them.

Chain of NADPH oxidase 4 (Homo sapiens) (Q9NPH5 whole entry, looked up): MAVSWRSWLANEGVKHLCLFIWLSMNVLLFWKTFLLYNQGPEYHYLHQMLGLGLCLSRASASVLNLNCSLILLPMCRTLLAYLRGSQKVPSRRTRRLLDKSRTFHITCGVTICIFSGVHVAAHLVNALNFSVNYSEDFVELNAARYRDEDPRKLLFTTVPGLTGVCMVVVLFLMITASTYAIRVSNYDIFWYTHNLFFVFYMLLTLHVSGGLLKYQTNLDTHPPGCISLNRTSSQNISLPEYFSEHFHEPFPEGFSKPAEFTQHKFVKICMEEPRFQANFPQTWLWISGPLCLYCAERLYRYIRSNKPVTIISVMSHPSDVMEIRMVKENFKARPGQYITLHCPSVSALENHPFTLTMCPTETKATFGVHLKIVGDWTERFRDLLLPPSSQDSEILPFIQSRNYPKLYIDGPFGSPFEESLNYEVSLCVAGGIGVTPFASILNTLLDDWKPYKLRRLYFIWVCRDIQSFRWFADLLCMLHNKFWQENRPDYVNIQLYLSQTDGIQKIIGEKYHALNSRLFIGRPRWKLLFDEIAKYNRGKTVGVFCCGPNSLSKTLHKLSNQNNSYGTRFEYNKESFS

This test has as its target NADPH oxidase 4 (Homo sapiens) (UniProt Q9NPH5). Nature of the test: NOX4-dependent H2O2 signal modulators, primary screen, NOX inhibitor project, cell-based, HEK293-NOX4, tetracycline-induced, Amplex Red fluorescence (AID 1160). The settings on record: 45 min, higher = more signal, called active from +8 up or from −8 down.
In the case of `CON=C(C)CCC(=O)OC[C@H]1O[C@H](C#Cc2ccccc2)C=C[C@@H]1Oc1ccc(C)cc1`, the z-score was -2.25 (inactive).

Take `CC(C)(C)N1C(=O)[C@H]2[C@H]3[C@H](O)[C@H](O)CC(=NOC[C@@H](O)COCc4ccco4)[C@@H]3CC[C@H]2C1=O`: the z-score is -1.96 (inactive). Then `CO[C@@H]1[C@H](O)CO[C@H]1C=Cc1ccccc1`, with -0.898 (inactive). Then `CCN1C(=O)[C@H]2[C@H]3[C@H](O)[C@H](O)CC(=NOCC[C@@H]4C=C[C@H](OC(C)=O)[C@@H](COC(C)=O)O4)[C@@H]3CC[C@H]2C1=O`, with -0.0656 (inactive). As for `CO[C@@H](C1CCCCC1)[C@@H](C)[C@H](OCc1cccc(Br)c1)[C@@H](C)CO`, the z-score was 0.0443 (inactive). Then `CCOC(=O)CCN1C(=O)[C@H]2[C@H]3[C@H](O)[C@H](O)CC(=NOCC(C)C)[C@@H]3CC[C@H]2C1=O`, with 0.783 (inactive); and `CCOC(=O)CCN1C(=O)[C@H]2[C@H]3[C@H](O)[C@H](O)CC(=NO[C@@H]4O[C@H](CO)[C@@H](O)[C@H](O)[C@H]4O)[C@@H]3CC[C@H]2C1=O`, with 0.332 (inactive); and `CO[C@H]1COC(=O)CC=C[C@@H](C)COC(=O)[C@H]2CCCN2C(=O)CC=C[C@H]1C`, with 0.32 (inactive). Then `CCOC(=O)[C@H](Cc1ccccc1)NC(=O)CCC1CC(OC(=O)NCc2cccc3ccccc23)CC2(CCCC(COC(=O)NCCc3ccccc3OC)O2)O1` (some centres undefined), with 1.15 (inactive); and `Cc1ccc(S(=O)(=O)N[C@@H]2COC(=O)CC=C[C@@H](C)[C@H](NS(=O)(=O)c3ccc(C)cc3)COC(=O)[C@H](C)NC(=O)CC=C[C@H]2C)cc1`, with 0.375 (inactive); and `CCN1C(=O)[C@H]2[C@H]3[C@H](O)[C@H](O)CC(=NOCC=C(C)CCC=C(C)C)[C@@H]3CC[C@H]2C1=O`, with 0.207 (inactive).

As for `O=C1[C@H]2[C@H]3[C@H](O)[C@H](O)CC(=NOC[C@@H](O)COCc4ccco4)[C@@H]3CC[C@H]2C(=O)N1Cc1ccccc1`, the z-score was -0.3 (inactive).

`O=C1[C@H]2CCn3c(=O)n(-c4ccccc4)c(=O)n3[C@H]2[C@H](O)[C@@H]2O[C@H]12`: the z-score was -0.584 (inactive).

For `CON=C[C@@H](OC)[C@H](C)C=CCC(=O)OC`, the z-score is 0.358 (inactive). Take `CC(C)=CCCC(C)=CCON=C1C[C@@H](O)[C@@H](O)[C@@H]2[C@@H]3C(=O)N(Cc4ccc5c(c4)OCO5)C(=O)[C@@H]3CC[C@@H]12`: the z-score was -0.0437 (inactive). Under `CC(=O)OC[C@H]1O[C@H](CC=NO[C@@H](C)c2cc(-c3c(C)cc(C)cc3C)no2)C=C[C@@H]1OC(C)=O` stands -0.444 (inactive); under `COc1ccc(-c2cnnc(CCCn3ccnc3-c3ccccc3)n2)cc1`, -0.372 (inactive). `O=C1C2=CC[C@H]3C(=O)N(c4ccc(F)cc4F)C(=O)[C@H]3[C@H]2[C@H](O)[C@@H]2O[C@H]12`: the z-score is 0.0553 (inactive). Under `COC(=O)CC=C[C@@H](C)[C@@H](C=NOC[C@@H](O)COCc1ccco1)OC` stands 0.024 (inactive); under `COC(=O)[C@H](C)NC(=O)CCC1CC(OC(=O)NCc2cccc3ccccc23)CC2(CCCC(COC(=O)NCCCN3CCCC3=O)O2)O1` (some centres undefined), -0.0825 (inactive); under `CCOC(=O)[C@H](CC(C)C)NC(=O)CCC1CC(OC(=O)NCc2ccc3c(c2)OCO3)CC2(CCCC(COC(=O)NCCc3ccccc3OC)O2)O1` (some centres undefined), 0.886 (inactive). Regarding `CO[C@@H](C(C)C)[C@@H](C)C1OC(=O)CC1O` (some centres undefined), the z-score is 0.129 (inactive).

Regarding `Cc1ccc(C(C)C)n1C(=O)OC(C)(C)C`, the z-score was 0.209 (inactive).

Turning to `CCOC(=O)[C@H](Cc1ccccc1)NC(=O)CCC1CC(OC(=O)NCc2ccc3c(c2)OCO3)CC2(CCCC(COC(=O)NCCOc3ccccc3)O2)O1` (some centres undefined), the z-score is 0.519 (inactive). For the compound `CSCC[C@@H]1NC(=O)CC=C[C@@H](C)COC(=O)[C@H](C)COC1=O`, the z-score is 0.384 (inactive). Then `CO[C@H]1COC(=O)CCC[C@H](C)[C@@H](OC)COC(=O)CC=C[C@@H]1C`, with -0.0115 (inactive); and `CC(C)[C@@H](OCc1ccccc1)[C@H](C)C=NO[C@@H](C)c1cn([C@H](CO)Cc2ccccc2)nn1`, with -0.046 (inactive); and `CCN1C(=O)[C@H]2[C@@H]3C(=CC[C@H]2C1=O)C(=O)[C@H]1O[C@H]1[C@H]3O`, with -1.86 (inactive). Then `CC(C)=CCCC(C)=CCON=C1C[C@@H](O)[C@@H](O)[C@@H]2[C@@H]3C(=O)N(C4CCCCC4)C(=O)[C@@H]3CC[C@H]12`, with -1.02 (inactive).
